Test results: publication PMC4336329 (PLoS ONE, 2015)
In all, about 310,000 compounds went through this assay and about 14,000 (4.5%) showed an effect of 50% or more. Effects have a minus sign here. The full list was thinned out, with strong results kept by preference.

Each molecule was assayed against human ether-à-go-go-related gene (hERG) potassium channel (human, UniProt Q12809) (assay: primary screen, population patch clamp on CHO cells stably expressing hERG; higher = less effect of the substance).
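Further: peak tail current of the secondary pulse compared with the same well before compound.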

Chain of human ether-à-go-go-related gene (hERG) potassium channel (Q12809 whole entry, looked up): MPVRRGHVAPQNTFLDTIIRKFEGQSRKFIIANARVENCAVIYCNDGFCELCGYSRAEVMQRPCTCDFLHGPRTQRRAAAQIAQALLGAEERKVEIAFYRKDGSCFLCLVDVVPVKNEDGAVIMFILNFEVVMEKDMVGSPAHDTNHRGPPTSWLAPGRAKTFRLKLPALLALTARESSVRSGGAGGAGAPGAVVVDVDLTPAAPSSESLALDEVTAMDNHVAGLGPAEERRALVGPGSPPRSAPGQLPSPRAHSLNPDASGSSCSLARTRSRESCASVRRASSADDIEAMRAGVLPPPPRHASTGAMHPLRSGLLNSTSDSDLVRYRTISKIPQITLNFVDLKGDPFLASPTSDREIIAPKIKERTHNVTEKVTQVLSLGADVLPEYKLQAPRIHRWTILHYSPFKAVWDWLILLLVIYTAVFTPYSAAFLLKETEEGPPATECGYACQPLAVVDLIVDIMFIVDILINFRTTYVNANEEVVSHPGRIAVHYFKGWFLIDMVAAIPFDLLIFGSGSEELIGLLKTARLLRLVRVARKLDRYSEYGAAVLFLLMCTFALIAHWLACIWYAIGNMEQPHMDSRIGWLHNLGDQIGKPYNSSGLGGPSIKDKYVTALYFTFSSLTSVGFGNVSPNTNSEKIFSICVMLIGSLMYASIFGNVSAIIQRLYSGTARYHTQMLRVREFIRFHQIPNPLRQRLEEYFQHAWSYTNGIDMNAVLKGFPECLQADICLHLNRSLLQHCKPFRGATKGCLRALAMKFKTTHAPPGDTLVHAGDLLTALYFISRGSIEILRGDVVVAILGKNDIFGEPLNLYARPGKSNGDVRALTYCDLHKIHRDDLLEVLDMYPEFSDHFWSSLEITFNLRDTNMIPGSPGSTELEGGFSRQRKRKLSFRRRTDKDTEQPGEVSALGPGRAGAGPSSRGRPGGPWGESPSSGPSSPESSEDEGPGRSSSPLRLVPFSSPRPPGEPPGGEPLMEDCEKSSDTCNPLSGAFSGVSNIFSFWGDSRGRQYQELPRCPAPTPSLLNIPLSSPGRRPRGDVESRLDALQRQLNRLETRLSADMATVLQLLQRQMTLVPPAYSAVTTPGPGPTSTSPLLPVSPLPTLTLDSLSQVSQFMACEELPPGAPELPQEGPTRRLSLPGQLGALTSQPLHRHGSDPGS

SMILES | hERG current change (%, negative = inhibition) at 10uM
CCCN1CCC(=O)N([C@H](COc2ccccc2)CC(C)C)CC1 | -81.9%
CCOC(=O)c1cnc2ccccc2c1Nc1cccc(C(=O)O)c1.Cl | 15.3%
CSc1ccc(CN2CCCC(CNC(=O)c3ccc(F)cc3)C2)cc1 (centres unmarked) | -70.8%
CC(OCC(O)CN1CCCCC1CCO)c1ccc(Cl)cc1 (centres unmarked) | 4.2%
Cc1ccc2nsnc2c1S(=O)(=O)Nc1ccccc1C(=O)O | -7.06%
Cc1ccc(CSCCNC(=O)c2cccc([N+](=O)[O-])c2)cc1 | -64.1%
COc1cccc(CN2CCC(n3nccc3NC(=O)CCOc3ccccc3)CC2)c1O | -61.5%
COc1ccc(OCC(=O)N2CCN(C(=O)c3ccco3)CC2)cc1 | -32.3%
Cc1ccc(NC(=O)COC(=O)COc2ccc3ccc(=O)oc3c2)cc1[N+](=O)[O-] | 3.51%
O=C1OCCN1CCNCc1cn(-c2ccc(F)cc2)nc1-c1ccccc1Cl | -45.2%
COc1cc(/C=N/N=C(N)N)ccc1OCc1ccc(Cl)cc1 | -50.5%
COc1ccc(Nc2nnc(-c3ccc(O)cc3)c3ccccc23)cc1 | -64.8%
O=c1[nH]cc([N+](=O)[O-])cc1Br | 2.05%
COc1ccc(NC(=O)NC2CCCc3ccccc32)c(OC)c1 (centres unmarked) | 13.3%
CC(C)N(C(=O)CSc1nnc(NC(=O)C2CCC2)s1)C(C)C | -11.1%
Cc1cc(C)nc(N2CCCC(C(=O)NCc3cccc(C(F)(F)F)c3)C2)n1 (centres unmarked) | 16.7%
CCc1nn(C(C)C(=O)N2CC(C)CC(C)C2)c(=O)c2cc3occc3n12 (centres unmarked) | -7.58%
NC(=O)C1CCN(CC(=O)NC(=O)NC2CCCC2)CC1 | 9.34%
CC(=O)n1cc([C@H]2C=C(C(=O)N3CCOCC3)O[C@@H](OCCCCO)C2)c2ccccc21 | -17.1%
COc1ccc(OC)c(S(=O)(=O)N2Cc3ccccc3CC2C(=O)Nc2nccs2)c1 (centres unmarked) | 22.2%
CN1CCC(OC(=O)c2ccccc2)CC1.Cl | 7.92%
COC(=O)CSc1nc2c(c(=O)[nH]c(=O)n2C)n1CCC(C)C | -3.93%
COc1ccc(CCNC(=O)CCCOc2ccc(Cl)cc2)cc1OC | -15.3%
CCn1ccnc1CN(C)Cc1nc(Cc2cccc(C(F)(F)F)c2)no1 | -60.8%

SMILES | hERG current change (%, negative = inhibition) at 10uM
CC[C@@H](C)C(NC(=O)OC(C)(C)C)c1cn([C@@H](Cc2cc3ccccc3[nH]2)C(=O)N2CCN(C(=O)OC(C)(C)C)CC2)nn1 (some centres unmarked) | -13.4%
Cc1cc(Nc2ccc3c(c2)OCCO3)c2ccccc2n1.Cl | -56.1%
C=CCc1cccc(C2Nc3ccccc3C(=O)N2O)c1O (centres unmarked) | 7.52%
COc1ccc(C(CNC(=O)c2ccc(-c3ccccc3Cl)o2)N2CCOCC2)cc1 (centres unmarked) | -23.7%
Cc1ccc(NC(=O)CN(C)C(=O)c2ccc(Sc3nncn3C)c([N+](=O)[O-])c2)cc1 | -40.3%
Cn1c2c(c(=O)n(C)c1=O)C(NC(=O)c1ccco1)(C(F)(F)F)C(=O)N2 (centres unmarked) | 16.3%
COc1ccc(CN(Cc2cc3cc(OC)c(OC)cc3[nH]c2=O)C(=O)NC2CCCCC2)cc1 | 7.13%
O=C(c1ccc(C(F)(F)F)cc1)C1CCCN(C(=O)c2csnn2)C1 (centres unmarked) | -22.6%
CC(=O)Nc1ccc(NC(=O)COc2ccc3c(c2)CCC3)cc1 | 24.5%
c1nc(N2CCOCC2)c2c3c(sc2n1)CCCC3 | -7.14%
CCOC(=O)c1c(NC(=O)C(C)NCc2ccco2)sc2c1CCC(C)C2.O=C(O)C(=O)O (centres unmarked) | -4.23%
COCCCNC(=S)N1CCC(NC(=O)c2ccco2)CC1 | -4.82%
COc1cccc(CN2CCN(S(=O)(=O)c3ccccc3)CC2)c1OC | -4.11%
CCn1c(SCC#N)nc2c(c1=O)C1(CCCC1)Cc1ccccc1-2 | 2.38%
CC(=O)c1ccc(OCC(O)CN(C)CCOc2ccc(Br)cc2)cc1 (centres unmarked) | 23.4%
O=c1oc2ccc(Cl)cc2cc1-c1ccccc1 | 22.4%
Cc1cc(S(=O)(=O)NCc2ccco2)c(C)cc1Cl | 14.1%
c1ccc(Nc2c(-c3ccco3)nc3ccccn23)cc1 | 9.75%
COCCCn1c(SCC(=O)Nc2ccc(C(C)=O)cc2)nc2ccccc2c1=O | -51.5%
CCOC(=O)c1ccc(NC(=O)COc2ccccc2CNCCc2ccccc2)cc1.Cl | -79.3%
OCCCNc1cc(-c2ccnc(Nc3cccc(Cl)c3)n2)ccn1 | -30.3%
CC1=C(C)CC(C(=O)NCCc2ccccc2)C(C(=O)O)C1 (centres unmarked) | -10.8%
CC1CCN(C(=O)COC(=O)c2cc3ccccc3cc2O)CC1 | 3.92%
